From PubChem BioAssay come the findings set out here.

Molecules are shown by their SMILES. “And” between values parts separate entries of the source, which are not always exact repeats. Equal entries are not always repeated. The source made the active and inactive calls. How the calls were made is not given here.

Test [1] is described as follows: liver-stage malaria parasite load reduction – cell-based, known kinase inhibitor set, luminescence, hepatoma host viability (AID 624392).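 Further: infected cells incubated roughly two days before readout.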 The note with it: Plasmodium liver stage in hepatoma cells, luciferase luminescence, concentration not given here; liver cell % of control: measured here: host liver cell viability; parasite % of control: stronger effect = lower value.
Test [2] in a line: altered dexamethasone sensitivity, NF-kB reporter, cell-based, luciferase, IL-1B stimulus (AID 624486).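 On percent of negative control (+Dex): 100% = mean signal of vehicle control wells on the plate.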 The note with it: IL-1B + dexamethasone, luminescence; percent of negative control (+Dex): actives lie on both sides, concentration not given here; z-score: measured here: IL-1B alone, no Dex.
Test [3] deals with Cellular tumor antigen p53 (Homo sapiens) (UniProt P04637). As to the kind of experiment: GFP-p53 level modulators in HPV16+ cells – imaging, known kinase inhibitor set, EGFP/DsRed ratio (AID 1053116).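 Further: cells exposed to compounds for 24 h at 37 °C before reading.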 The note with it: GFP-p53 stability, stronger effect = higher value; EGFP object count: measured here: GFP-p53 positive objects count.
Sequence of Cellular tumor antigen p53 (Homo sapiens) (P04637 whole entry, looked up): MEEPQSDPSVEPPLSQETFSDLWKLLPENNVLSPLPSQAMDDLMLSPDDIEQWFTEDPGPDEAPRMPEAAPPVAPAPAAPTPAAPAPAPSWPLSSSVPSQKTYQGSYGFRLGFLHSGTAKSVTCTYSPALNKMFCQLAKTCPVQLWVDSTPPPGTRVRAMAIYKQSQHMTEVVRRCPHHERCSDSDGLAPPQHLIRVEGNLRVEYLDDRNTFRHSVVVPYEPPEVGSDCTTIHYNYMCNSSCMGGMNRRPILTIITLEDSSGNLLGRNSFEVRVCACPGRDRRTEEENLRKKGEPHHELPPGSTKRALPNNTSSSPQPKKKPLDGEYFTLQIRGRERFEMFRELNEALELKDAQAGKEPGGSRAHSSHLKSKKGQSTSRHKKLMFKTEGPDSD
Test [4] in a line: inducers of IRF3 signaling, differentiated THP-1 – cell-based, PMA-stimulated THP-1, luminescence (AID 1053176). The note with it: PMA-differentiated THP-1, IRF3 reporter luminescence; stronger effect = higher value.

Regarding `CN1CC2Cc3c(C4=C(c5cn(C)c6ccccc56)C(=O)NC4=O)c4ccccc4n3CC2C1` (stereo unspecified), in test [1], the liver cell % of control is 79.3% and 90.1%; the parasite % of control is 36.7% (inactive) and 27% (inactive). In addition, in test [2], the percent of negative control (+Dex) is 98.5% (inactive); the z-score is -0.62 and -0.215. Moreover, in test [3], the EGFP object count is 2.5 and 3.5; the EGFP/DsRed ratio was 0.0121 (inactive) and 0.0134 (inactive). In test [4], the fraction signal is -0.005 (inactive) and -0.0135 (inactive).

On to `Cn1cc(C2=C(c3cc[nH]c3)C(=O)NC2=O)c2ccccc21`, for which, in test [1], the liver cell % of control turned out to be 109% and the parasite % of control is 26.8% (inactive). In addition, in test [2], the percent of negative control (+Dex) is 104% (inactive) and the z-score is 0.12. Also, in test [3], the EGFP object count amounted to 3 and the EGFP/DsRed ratio is 0.329 (inactive). Also, the fraction signal in test [4] was -0.0025 (inactive).

Consider `CC(=O)NC(Cc1ccc(OP(=O)(O)O)cc1)C(=O)NC1CCC(=O)N2CCCC(C(=O)NCc3ccc(O)cc3)N2C1=O` (stereo unspecified), for which, in test [1], the liver cell % of control is 107% and the parasite % of control is 44.4% (inactive). Besides, in test [2], the percent of negative control (+Dex) is 94.5% (inactive) and the z-score was found to be 0.215. In test [3], the EGFP object count turned out to be 6 and the EGFP/DsRed ratio was 0.202 (inactive). Also, the fraction signal in test [4] is -0.007 (inactive).

For `CNC(C#Cc1c(F)ccc2c1C(=Cc1[nH]ccc1OC)C(=O)N2)CO` (stereo unspecified), in test [1], the liver cell % of control was found to be 129% and the parasite % of control is 62.7% (inactive). In test [2], the percent of negative control (+Dex) is 144% (active) and the z-score was found to be 1.07. In addition, in test [3], the EGFP object count came out at 51.5 and the EGFP/DsRed ratio is 0.055 (inactive). Further, the fraction signal in test [4] is 0.001 (inactive).

Regarding `O=C1NC(=NC(CO)c2ccccc2)SC1=Cc1ccc2ncccc2c1` (stereo unspecified), in test [1], the liver cell % of control is 113% and 90.5%; the parasite % of control is 71.9% (inactive) and 55.3% (inactive). Besides, in test [2], the percent of negative control (+Dex) is 102% (inactive) and 96% (inactive); the z-score is 0.925 and 0.08. In addition, in test [3], the EGFP object count is 4 and 5.5; the EGFP/DsRed ratio is 0.088 (inactive) and 0.122 (inactive). For the same compound, in test [4], the fraction signal is -0.005 (inactive) and 0.0055 (inactive).

Turning to `COc1cccc(C(=O)c2sc(Nc3ccc(N4CCN(C(C)C)CC4)cc3)nc2N)c1`, in test [1], the liver cell % of control worked out at 86.7% and the parasite % of control was 389% (inactive). Moreover, in test [2], the percent of negative control (+Dex) is 112% (inactive) and the z-score came to 1.07. Also, in test [3], the EGFP object count turned out to be 2.5 and the EGFP/DsRed ratio is 0.139 (inactive). Besides, the fraction signal in test [4] is -0.02 (inactive).

Regarding `Cn1cc(C2=C(c3cn(CCCCC(=N)N)c4ccccc34)C(=O)NC2=O)c2ccccc21`, in test [1], the liver cell % of control worked out at 133% and the parasite % of control was 22.6% (inactive). Further, in test [2], the percent of negative control (+Dex) is 98% (inactive) and the z-score came out at 0.29. In addition, in test [3], the EGFP object count worked out at 10.5 and the EGFP/DsRed ratio is 0.2 (inactive). In addition, the fraction signal in test [4] is 0.0055 (inactive).

As to `Cn1cc(C2=C(c3c[nH]c4ccccc34)C(=O)NC2=O)c2ccccc21`, in test [1], the liver cell % of control is 85.3% and the parasite % of control is 60.7% (inactive). In addition, in test [2], the percent of negative control (+Dex) is 101% (inactive) and the z-score was -1.61. Also, in test [3], the EGFP object count amounted to 73 and the EGFP/DsRed ratio is 0.286 (inactive). Besides, the fraction signal in test [4] was 0.0015 (inactive).

Consider `COc1ccccc1CN=C1NC(=O)C(=Cc2ccc3ncccc3c2)S1`, for which, in test [1], the liver cell % of control was 98.9% and the parasite % of control is 28.1% (inactive). For the same compound, in test [2], the percent of negative control (+Dex) was 91.5% (inactive) and the z-score was -0.71. Further, in test [3], the EGFP object count was 4.5 and the EGFP/DsRed ratio was 0.187 (inactive). In addition, in test [4], the fraction signal is -0.0025 (inactive).

With `COc1cc[nH]c1C=C1C(=O)Nc2ccc([N+](=O)[O-])c(N3CCC(O)C3)c21` (stereo unspecified), in test [1], the liver cell % of control stood at 102% and the parasite % of control is 15.7% (inactive). In test [2], the percent of negative control (+Dex) is 29.5% (active) and the z-score is -7.83. Besides, in test [3], the EGFP object count stood at 3.5 and the EGFP/DsRed ratio was 0.0609 (inactive). Moreover, in test [4], the fraction signal is -0.018 (inactive).

Regarding `Cc1[nH]nc2c1N=C(c1ccccc1F)c1cc(C(N)=O)ccc1N2`, in test [1], the liver cell % of control was 91.5% and the parasite % of control is 76.9% (inactive). For the same compound, in test [2], the percent of negative control (+Dex) was 110% (inactive) and the z-score was found to be 0.59. Further, in test [3], the EGFP object count is 54.5 and the EGFP/DsRed ratio is 0.555 (active). Besides, the fraction signal in test [4] was -0.005 (inactive).

Turning to `CS(=O)(=O)N1CCC(n2c(=O)c(Oc3ccc(F)cc3F)cc3cnc(NC4CCOCC4)nc32)CC1`, in test [1], the liver cell % of control was found to be 112% and the parasite % of control was 64.5% (inactive). Besides, in test [2], the percent of negative control (+Dex) is 95% (inactive) and the z-score is -0.51. In addition, in test [3], the EGFP object count came to 2 and the EGFP/DsRed ratio is 0.107 (inactive). In test [4], the fraction signal is 0.0035 (inactive).

Consider `Cn1cc(C2=C(c3cccc(NCC(O)CO)c3)C(=O)NC2=O)c2cc(Cl)ccc21` (stereo unspecified), for which, in test [1], the liver cell % of control was found to be 134% and the parasite % of control is 44.5% (inactive). Also, in test [2], the percent of negative control (+Dex) is 140% (active) and the z-score is -1.56. Also, in test [3], the EGFP object count worked out at 15 and the EGFP/DsRed ratio is 0.196 (inactive). In addition, in test [4], the fraction signal is -0.0005 (inactive).

Consider `Cc1ccc2c(c1)c(C1=C(c3cn(C)c4ccccc34)C(=O)NC1=O)cn2C`, for which, in test [1], the liver cell % of control stood at 83% and the parasite % of control was 41.7% (inactive). For the same compound, in test [2], the percent of negative control (+Dex) is 102% (inactive) and the z-score is -1.36. Besides, in test [3], the EGFP object count came to 174 and the EGFP/DsRed ratio is 0.907 (active). Moreover, in test [4], the fraction signal is -0.003 (inactive).

Turning to `Cn1c(=O)c(Cc2ccc(F)cc2F)cc2cnc(NC3CCOCC3)nc21`, in test [1], the liver cell % of control stood at 103% and the parasite % of control was 54.9% (inactive). Moreover, in test [2], the percent of negative control (+Dex) was 98.5% (inactive) and the z-score is 0.48. Moreover, in test [3], the EGFP object count came out at 3 and the EGFP/DsRed ratio is 0.139 (inactive). For the same compound, the fraction signal in test [4] was -0.0055 (inactive).

Consider `Cc1cc(C)c2c(n1)sc1c(N)ncnc12`, for which, in test [1], the liver cell % of control was found to be 173% and the parasite % of control is 24.3% (inactive). Further, in test [2], the percent of negative control (+Dex) is 68.5% (active) and the z-score is -2.76. In test [3], the EGFP object count amounted to 2.5 and the EGFP/DsRed ratio was 0.0145 (inactive). The fraction signal in test [4] was 0.0035 (inactive).

With `COc1cccc(F)c1C(=O)c1cnc(NC2CCN(S(C)(=O)=O)CC2)nc1N`, in test [1], the liver cell % of control is 93.1% and the parasite % of control is 512% (inactive). Also, in test [2], the percent of negative control (+Dex) is 116% (inactive) and the z-score was 2.08. In addition, in test [3], the EGFP object count amounted to 3.5 and the EGFP/DsRed ratio is 0.124 (inactive). Moreover, the fraction signal in test [4] is -0.018 (inactive).

Regarding `COc1ccc(O)c(C(=O)c2ccc(C(=O)O[C@H]3CCCNC[C@@H]3NC(=O)c3ccncc3)cc2)c1F`, in test [1], the liver cell % of control was found to be 113% and the parasite % of control is 109% (inactive). Moreover, in test [2], the percent of negative control (+Dex) is 62% (active) and the z-score was -1.53. In test [3], the EGFP object count amounted to 15.5 and the EGFP/DsRed ratio is 0.253 (inactive). The fraction signal in test [4] is 0.001 (inactive).
